# Test results reported in PubChem BioAssay AID1832 (Broad Institute, 2009).
# In all, about 300,000 compounds went through this assay and about 1,100 (0.37%) were called active. The sample holds actives, similar compounds and a random draw of the others, so the mix is not that of the screen. Unmarked numbers belong to inactive results.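 The calls were made as follows: active = inhibition past about -25% in most replicates, and total fluorescence under double the plate's negative control median (limit read from the data); inconclusive = replicates evenly split on the limit, or fluorescence at least double controls; inactive = too little inhibition in most replicates.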
# Biological target: Zinc finger protein mex-5 (Caenorhabditis elegans) (UniProt Q9XUB2)
# Experiment: MEX-5 zinc finger RNA-binding disruptors – biochemical, C. elegans, fluorescence polarization, MLPCN library, primary screen (AID 1832);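 also: 0% = DMSO and -100% = 5 µM competing unlabeled TCR2 RNA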
# Conditions: MEX-5/FITC-TCR2 RNA binding, at 10 µM, active compounds read low
# Chain of Zinc finger protein mex-5 (Caenorhabditis elegans) (Q9XUB2 whole entry, looked up): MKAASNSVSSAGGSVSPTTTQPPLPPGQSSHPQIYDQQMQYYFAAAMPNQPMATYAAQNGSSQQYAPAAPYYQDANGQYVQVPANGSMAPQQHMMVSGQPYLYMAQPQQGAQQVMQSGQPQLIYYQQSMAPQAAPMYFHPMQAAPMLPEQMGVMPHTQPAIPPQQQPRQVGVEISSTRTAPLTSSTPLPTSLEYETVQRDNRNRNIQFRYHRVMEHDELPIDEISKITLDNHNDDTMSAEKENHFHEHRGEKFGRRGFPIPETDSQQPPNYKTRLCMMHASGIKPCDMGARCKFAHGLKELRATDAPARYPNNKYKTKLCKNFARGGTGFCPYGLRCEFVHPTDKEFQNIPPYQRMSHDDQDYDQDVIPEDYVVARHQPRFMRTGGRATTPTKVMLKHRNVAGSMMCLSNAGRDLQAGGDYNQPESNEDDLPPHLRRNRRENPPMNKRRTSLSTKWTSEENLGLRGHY
row,Compound,activity score (negative = inhibition of binding)
1,COc1ccc(NC(=O)c2cn(-c3ccccc3)nc2SC)cc1,2.01%
2,COc1ccc(-c2n[nH]c3c2CN(C(=O)c2ccc(F)cc2)CC3)cc1,0.485%
3,CCOC(=O)COc1cc(O)c2c(=O)cc(-c3ccccc3)oc2c1,0.422%
4,Cc1ccc(NC(=O)CSc2sc3c(O)cc(=O)[nH]c3c2C#N)cc1C,-1.19%
5,CCSCc1nc(N)nc(NCCc2ccccc2)n1,-1.2%
6,COC(=O)CSc1nnc(NC(=O)CCc2ccccc2)s1,0.825%
7,Cc1ccc2c(c1)C(c1ccccc1)N(C(=O)c1ccc(F)cc1)CC(=O)N2 (stereo not drawn),-0.463%
8,COc1cc2c(cc1/C=C1/NC(=O)N(c3ccccc3)C1=O)OCO2,-27% (active)
9,CCCCn1c(N)c(N(Cc2ccccc2OC)C(=O)COc2cc(C)ccc2Cl)c(=O)[nH]c1=O,-0.677%
10,Oc1ccc(-c2onc3ccc(Cl)cc23)cc1,-1.78%
11,CCOc1ccc(N=Cc2c(O)n(-c3cccc(C)n3)c(=O)c3ccccc23)cc1,-1.96%
12,Cc1cccn2c(=O)c3cc(C(=O)NCC4CCCO4)c(=N)n(Cc4ccc(F)cc4)c3nc12 (stereo not drawn),-0.627%
13,COc1ccc(Cn2c(-c3ccc(Cl)cc3)c[n+]3ccccc23)cc1,2.75%
14,CC1(C)CC(=O)C=C(Nc2ccccc2)C1,1.36%
15,O=C(Cn1nc(C(=O)O)c2ccccc2c1=O)Nc1ccc(F)cc1,-2.04%
16,CSc1ncc(C(=O)NCCCc2ccccc2)c(C)n1,-2.7%
17,Cc1cc2oc3ccc(NCCC4CCCN4C)cc3c(=O)c2cc1C (stereo not drawn),-10.1%
18,COc1ccc(C(=O)O/N=C(\N)c2ccccn2)cc1[N+](=O)[O-],-0.00548%
19,CC(C)C[C@H](NC(=O)N1CC(=O)Nc2ccccc21)C(=O)N[C@H](Cc1ccccc1)C(=O)O,2.99%
20,Cc1c(NC(=O)c2coc(=O)c(Br)c2)c(=O)n(-c2ccccc2)n1C,-44.8% (active)

row,Compound,activity score (negative = inhibition of binding)
1,Cc1ccc(Cn2c(=N)c(S(=O)(=O)c3ccc(C)cc3)cc3c(=O)n4ccccc4nc32)cc1,6.5%
2,COc1ccc(C(=O)/C=C/c2cccnc2)c(OC)c1,0.878%
3,C=CCOc1ccc(/C=C2/C(=O)ON=C2C)cc1OCC,-10.9%
4,NC(=O)c1oc2ccccc2c1NC(=O)Cc1ccccc1,-2.66%
5,O=C(/C=C/c1ccc([N+](=O)[O-])o1)NNC(=O)c1ccc(F)cc1,-26.8% (active)
6,O=C1N/C(=C/c2cccn2-c2ccccc2)C(=O)N1c1cccc(Cl)c1,3.72%
7,COc1ccccc1NC(=O)CCSc1nnc(-c2ccc(O)cc2)o1,-2.37%
8,S=c1[nH]nc2c3c4c(sc3ncn12)CCCC4,0.932%
9,O=S(=O)(c1ccccc1)N1CCC(c2ccccc2)CC1,-0.204%
10,CCCCN(CC)CCCNC(=O)c1ccc(CSc2nc3ccncc3[nH]2)cc1,1.01%
11,Oc1c(Cl)cc(Cl)c(Cl)c1Cc1c(O)c(Cl)cc(Cl)c1Cl,-82.9% (active)
12,CCCCCCn1c(CN2CCCC(C)C2)nc2c1c(=O)n(C)c(=O)n2C (stereo not drawn),-0.485%
13,COc1cccc(NC(=O)CS(=O)(=O)c2cn(CC(=O)N3CCOCC3)c3ccccc23)c1,-1.81%
14,COc1cc(/C=C2/C(=O)ON=C2C)ccc1OCc1ccccc1F,-63.3% (active)
15,COC(C(=O)NCc1ccccc1C)c1ccccc1 (stereo not drawn),-0.406%
16,C=CCN1C=C2C(=O)C(C)(OC(=O)CCc3ccccc3)C(=O)C=C2C=C1c1ccc(C#N)cc1 (stereo not drawn),-5.84%
17,N#CC1=C(N)C(C#N)(C#N)[C@H](c2ccsc2)[C@H]2COCC=C12,-30.3% (active)
18,COC(=O)C1=C[C@@H](C(=O)OC)[C@@H]2C3=C(C(=O)[C@]2(C)NC(=O)c2ccccc2)[C@H](C)n2c(=O)n(C)c(=O)n2[C@@H]3C1,0.374%
19,CCOc1ccc(C(=O)NC2CCN(CC(=O)NCc3cccs3)CC2)cc1,-1.2%
20,C/[N+]([O-])=C\c1ccc([N+](=O)[O-])o1,-3.97%

row,Compound,activity score (negative = inhibition of binding)
1,C=CCOc1ccccc1NC(=O)CN1C(=O)CNC1=O,1.49%
2,Cc1nnc(SCc2ccc(C(=O)c3ccc(Cl)cc3)o2)n1-c1ccccc1,-1.84%
3,Cc1cccc(N=Nc2c(O)[nH]c3ccc(F)cc23)c1,-37.8% (active)
4,COc1ccc(CNC(=O)c2cc3c(=O)n4ccccc4nc3n(CC3CCCO3)c2=N)cc1 (stereo not drawn),-4.96%
5,CCC1=C(C(=O)OC)C(c2cc(OC)ccc2OC)C(C#N)=C(N)O1 (stereo not drawn),-1.18%
6,COc1ccc(C(=O)OCC(=O)NCC2CCCO2)cc1[N+](=O)[O-] (stereo not drawn),0.621%
7,COc1ccccc1Oc1nc(-c2cccnc2)nc2ccccc12,3.68%
8,CCN(Cc1ccccc1)S(=O)(=O)c1cc2c3c(c1)CCN3C(=O)CC2,1.24%
9,Cc1cccc(NC(=O)COC(=O)CCc2ccccc2)c1C,0.968%
10,O=C(Cn1cncn1)N/N=C/c1c2ccccc2cc2ccccc12,-30% (active)
11,Cc1ccc(-c2cc(C(=O)NC3CCN(Cc4ccccc4)CC3)c3ccccc3n2)cc1,-2.28%
12,COc1c(O)cc2oc(-c3ccc(O)c(O)c3)cc(=O)c2c1O,-34.4% (active)
13,COC(=O)c1ccc(COc2ccc(/C=C/C(=O)c3ccc(OC)c(CSCC(=O)O)c3)cc2OC)cc1,-5.72%
14,Cc1nn(C(C)C(=O)N2CCOCC2)c(=O)c2nn(-c3ccccc3)c(C)c12 (stereo not drawn),-34.7% (active)
15,COc1cc(C(=S)N2CCOCC2)cc(OC)c1OC(=O)c1ccc([N+](=O)[O-])cc1[N+](=O)[O-],-2.68%
16,Cc1ccc(O)c(CCc2ccccc2)n1,-3.03%
17,CCc1ccc(CNC(=O)C2CCN(c3nnc(C)c4c(C)n(-c5ccc(C)cc5)nc34)CC2)cc1,-2.92%
18,COc1ncnc2c1N=C1CC(C)(C)CC(N)=C1S2,-36.1% (active)
